According to PubChem BioAssay (Tox21):
Results filed as inconclusive are left out. Unmarked numbers belong to inactive results. The call rests on the fitted dose curve; in most records, active means well fitted cell-killing curve with a large enough effect in the repeat runs; inconclusive means weak or mixed curves; inactive means flat fitted curve, though single readings scatter.
On the % scale 0 is the no-effect control and ±100 the full control effect.

Assay: qHTS RealTime-Glo MT Cell Viability Assay in HepG2 cells - 32 hour (AID 1224877); further: nearly all actives have a fitted effect of over 55% in size
Settings: RealTime-Glo luminescence; series mostly up to 76.8 µM; activity change, negative = cytotoxic: at the top concentration
Text: U.S. Tox21 Program National Center for Advancing Translational Sciences [NCATS] NIH Chemical Genomics Center [NCGC] U.S. Environmental Protection Agency [EPA] National Institutes of Environmental Health Sciences [NIEHS] National Toxicology Program [NTP] U.S. Food and Drug Administration [FDA] Tox21 Assay Overview: Measure of cell viability is critical in the cell-base assay. Analysis of cell viability is necessary for the characterization of cell responses to cytotoxic drugs and environmental stress. A RealTime-Glo MT Cell Viability Assay to monitor cell viability in real time of continues cell culture during 40 hours of compound treatment was used to screen Tox21 10K library compounds in HepG2 cells. The RealTime-Glo MT Cell Viability Assay is a nonlytic, homogeneous, bioluminescent method to measure cell viability in real time using a simple, plate-based method. The assay involves adding NanoLuc luciferase and a cell-permeant prosubstrate to cells in culture. Viable cells reduce the proprietary prosubstrate to generate a substrate for NanoLuc luciferase. This substrate diffuses from cells into the surrounding culture medium, where it is rapidly used by the NanoLuc Enzyme to produce a luminescent signal. The signal correlates with the number of viable cells, making the assay well suited for cytotoxicity studies.
Tox21 Assay Protocol Summary: The mixture of HepG2 cell suspension and reagents were dispensed at 600cells/6 ul/well in 1536-well tissue culture treated black solid bottom plates using a Multidrop dispenser. After the assay plates were incubated at a 37 C/5% CO2 incubator for 5 hours, 23 nL of compounds dissolved in DMSO, positive and negative controls was transferred to the assay plate by a pintool work station. The plates were incubated at 37 C for 40 hours. The luminescence intensity were measured at 0h, 8h, 16h, 24h, 32h and 40h time points using ViewLux plate reader during compound treatment.
In the case of CC(C)CCCC(C)NCCC(C)C (stereo not given), the “activity change, negative = cytotoxic” value is reported as 0.897% [at 35.3 µM].
In the case of COC(=O)C1=C(C)NC(C)=C(C(=O)OCC(C)=O)C1c1ccccc1[N+](=O)[O-] (stereo not given), the “activity change, negative = cytotoxic” value is reported as -7.69% [at 35.3 µM].
With CN(C)CCn1nnnc1SCC1=C(C(=O)O)N2C(=O)[C@@H](NC(=O)Cc3csc(N)n3)[C@H]2SC1 the “activity change, negative = cytotoxic” value was 6.8% [at 35.3 µM].
With CC(C)(C)N(CCO)CCO the “activity change, negative = cytotoxic” value was -0.12%.
With COc1ccc2cc(C=O)ccc2c1 the “activity change, negative = cytotoxic” value was 1.37% [at 35.3 µM].
In the case of CCOC(=O)Cn1c(=O)sc2cccc(Cl)c21, the “activity change, negative = cytotoxic” value is reported as -22.7%.
With CCCCC=O the “activity change, negative = cytotoxic” value was 1.44%.
For C=C[Si](OC)(OC)OC, the “activity change, negative = cytotoxic” value was 0.294%.
C=C(C)C(=O)OCCCCCCCCCCCCCCCCCC gave an activity change, negative = cytotoxic of 6.06% [at 15.8 µM].
For OCC(CO)(CO)COCC(CO)(CO)CO, the “activity change, negative = cytotoxic” value was -16.7%.
With CCCCNc1ccccc1 the “activity change, negative = cytotoxic” value was 0.298%.
For CC1=CC(=O)CCC1, the “activity change, negative = cytotoxic” value was 1.11%.
With Nc1cc(N)cc(C(=O)O)c1 the “activity change, negative = cytotoxic” value was 2.08%.
For C=CCn1c(=O)n([C@@H]2O[C@H](CO)[C@@H](O)[C@H]2O)c2nc(N)[nH]c(=O)c21, the “activity change, negative = cytotoxic” value was 3.42% [at 35.3 µM].
For Nc1nc(F)nc2c1ncn2[C@@H]1O[C@H](CO)[C@@H](O)[C@@H]1O, the “activity change, negative = cytotoxic” value was 0.194% [at 35.3 µM].
In the case of CCN(CC)C(=O)c1ccc(O)c(OC)c1, the “activity change, negative = cytotoxic” value is reported as 2.3% [at 35.3 µM].
With COc1ccc(NC(C)=O)cc1 the “activity change, negative = cytotoxic” value was -1.61%.
In the case of N#CCN(CC#N)CCN(CC#N)CC#N, the “activity change, negative = cytotoxic” value is reported as 0.472%.
For COC(=O)c1ccc(C(=O)OC)c(C(=O)OC)c1, the “activity change, negative = cytotoxic” value was -4.74%.
With C#CC(C)(O)CC(C)C (stereo not given) the “activity change, negative = cytotoxic” value was 0.908%.
In the case of CCCCCC[C@@H](CCC)C(=O)O, the “activity change, negative = cytotoxic” value is reported as 2.54% [at 35.3 µM].
For N#CCc1ccccc1[N+](=O)[O-], the “activity change, negative = cytotoxic” value was -0.398%.
With CCCCCCOC(=O)CC(CC(=O)OCCCCCC)(OC(=O)CCC)C(=O)OCCCCCC the “activity change, negative = cytotoxic” value was -0.588%.
In the case of Nc1ccc2cc(S(=O)(=O)O)ccc2c1, the “activity change, negative = cytotoxic” value is reported as 3.24%.
For COc1nc(C)nc(N)n1, the “activity change, negative = cytotoxic” value was 2.72%.
In the case of Fc1ccccc1-c1ccccc1, the “activity change, negative = cytotoxic” value is reported as 4.14%.
With Nc1cc(C(Cl)=C(Cl)Cl)c(S(N)(=O)=O)cc1S(N)(=O)=O the “activity change, negative = cytotoxic” value was 1.65% [at 35.3 µM].
For c1ccc2cnncc2c1, the “activity change, negative = cytotoxic” value was 4.43%.
For CC1=CC(C)C(C=O)C(C)C1 (stereo not given), the “activity change, negative = cytotoxic” value was 1.82%.
In the case of O=C(O)c1ccccc1S, the “activity change, negative = cytotoxic” value is reported as 0.419% [at 35.3 µM].
For CCOC(=O)[C@H](CCc1ccccc1)N[C@@H](C)C(=O)N1CCC[C@H]1C(=O)O, the “activity change, negative = cytotoxic” value was 1.77% [at 35.3 µM].
For CSc1nc(NC2CC2)nc(NC(C)(C)C)n1, the “activity change, negative = cytotoxic” value was -8.51%.
In the case of CC1(C)SC(C)(C)SC(C)(C)S1, the “activity change, negative = cytotoxic” value is reported as 4.99%.
In the case of O=C(O)CCNC(=O)c1ccc(N=Nc2ccc(O)c(C(=O)O)c2)cc1, the “activity change, negative = cytotoxic” value is reported as -5.2% [at 35.3 µM].
For CC(C)(C)OC(=O)N1C[C@@H](F)C[C@H]1C(=O)O, the “activity change, negative = cytotoxic” value was -0.053%.
For CC(C)(C)C(=O)/C=C/c1ccc(Cl)cc1, the “activity change, negative = cytotoxic” value was -0.753%.
With CCCCc1ccc(N)cc1 the “activity change, negative = cytotoxic” value was -3.36%.
With C=CC(=O)OCCCCCC the “activity change, negative = cytotoxic” value was 1.74%.
With CCCOCC(C)OCC(C)O (stereo not given) the “activity change, negative = cytotoxic” value was -0.484%.
For COC(=O)CCCC(=O)O, the “activity change, negative = cytotoxic” value was -0.758%.
